Only some compounds are listed: those with a hit (about 7.5% of all), similar ones and a draw of the others.
Rab9 promoter act – Rab9 promoter activation. hit rate 2.8% among 320,000. Potency, µM (doses to about 9.22 µM), for inactives: top-dose activation, negative = inhibition, usual class: activators. AID 485297. Huh7 Rab9 promoter-luciferase reporter, luminescence, 24 h; further: % of control where 0% means no effect; nearly all actives have a fitted effect of over 60% in size
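Steps: seed 1500 Huh7 Rab9-luc cells per well, rest 2 h at 37 °C; add compound in DMSO; incubate 24 h; add luciferase reagent, 10 min ambient; read luminescence.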
SMN2 splice up – enhancers of SMN2 splice variant expression; HEK293 SMN2-luciferase splicing reporter, luminescence, 30-36 h; Potency, µM (series often up to 46.1 µM), for the others: top-dose activity change, positive = activation, usual class: activators; hit rate 2.8% among 210,000; AID 1458; further: % of control where 0% means no effect; nearly all actives have a fitted effect of over 55% in size
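HEK293 cells carry an SMN2 […]–luciferase reporter in which exon 7 inclusion puts luciferase in frame. Cells were plated 10-12 h before compound addition, then incubated 30-36 h at 37C. ONE-Glo luminescence was read; sodium butyrate at 4.5 mM final served as control.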
Luc counter – blocks Kinase-Glo luciferase, a counter-screen artifact; AID 1379; hit rate 0.28% among 200,000; Kinase-Glo luciferase, ATP luminescence, 8 min; Potency, µM (series often up to 38.3 µM), for inactives: at the top dose activity change, negative = inhibition, hits mostly inhibitors; Q27757; further: on the % scale 0 is the no-effect control and ±100 the full control effect; nearly all actives have a fitted effect of over 60% in size
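Substrate mix (final 50 mM imidazole pH 7.2, 50 mM KCl, 7 mM MgCl2, 10 uM ATP, 0.01% Tween 20, 0.05% BSA) plus pin-tool compound, then Kinase-Glo detection mix; 8 min ambient, luminescence read.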
FLuc counter – counter-screen for miR-21 project: firefly luciferase inhibitors or activators. purified FLuc, Km substrates, luminescence inhibition. Potency, µM (titrated, usually from 57.5 µM), for inactives: at the top dose activity change, negative = inhibition, usual class: inhibitors. hit rate 6.9% among 360,000;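 further: plate controls were vehicle for no effect and reference inhibitor for full effect; nearly all actives have a fitted effect of over 55% in size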
Target sequence (P08659 whole entry, looked up): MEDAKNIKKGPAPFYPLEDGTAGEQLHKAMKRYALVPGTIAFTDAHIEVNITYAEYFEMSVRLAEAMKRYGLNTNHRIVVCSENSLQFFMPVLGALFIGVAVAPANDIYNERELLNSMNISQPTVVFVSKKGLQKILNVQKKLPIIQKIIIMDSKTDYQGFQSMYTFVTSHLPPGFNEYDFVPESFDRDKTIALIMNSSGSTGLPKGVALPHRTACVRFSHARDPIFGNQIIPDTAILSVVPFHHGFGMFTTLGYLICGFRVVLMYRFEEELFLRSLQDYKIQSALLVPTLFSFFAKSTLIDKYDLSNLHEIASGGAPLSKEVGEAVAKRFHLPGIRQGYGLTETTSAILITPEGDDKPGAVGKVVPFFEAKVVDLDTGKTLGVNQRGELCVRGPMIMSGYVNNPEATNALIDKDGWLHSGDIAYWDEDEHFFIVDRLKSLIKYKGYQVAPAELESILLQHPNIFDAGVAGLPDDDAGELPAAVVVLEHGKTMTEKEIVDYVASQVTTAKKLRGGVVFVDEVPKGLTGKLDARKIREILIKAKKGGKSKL
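Purified P. pyralis luciferase (10nM final) with 10uM D-luciferin and 10uM ATP (Km levels) in 50mM Tris acetate pH 7.5, 10mM Mg acetate, 0.01% Tween-20, 0.05% BSA; qHTS 6-point titration, ~60 µM downward; luminescence read.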
ELG1 genotox – induces genotoxicity in HEK293T cells with luciferase-tagged ELG1; hit rate 1.3% among 330,000; AID 504466; Potency, µM (highest dose often 46 µM), for the others: top-dose activity change, positive = activation, hits mostly activators; HEK293T ELG1-luciferase reporter, luminescence, 16 h; further: % of control where 0% means no effect; nearly all actives have a fitted effect of over 60% in size
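Genotoxic stress is detected as increased luminescence from luciferase-tagged ELG1 in HEK293T cells, measured with ONE-Glo after a 16 hr treatment at 37 °C.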
NPC1 prom act – NPC1 promoter activation. Huh7 NPC1 promoter luciferase reporter, 24 h. Potency, µM (series often up to 9.22 µM), for the others: at the highest dose activation, hits mostly activators. hit rate 2.4% among 320,000. AID 485313; further: % of control where 0% means no effect; nearly all actives have a fitted effect of over 60% in size
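Huh7 cells stably carrying NPC1 promoter–luciferase, plated in Opti-MEM with 10% FBS for 2 h, were exposed to compound in DMSO for 24 h at 37 °C; luciferase reagent was added for 10 min and luminescence read.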
Numbers without * were called inactive; ? = inconclusive; . = no result shown; [ ] = dose if it differs, or a comment. The call rests on the fitted dose curve; in most records, active means well fitted curve in the direction sought with a large enough effect; inconclusive means small, poorly fitted or top-dose-only effect, or another doubt; inactive means no such curve, though single readings can be large; an effect the other way counts as inactive or inconclusive. Potency means the concentration at half of the fitted maximal effect.

SMILES	Rab9 promoter act	SMN2 splice up	Luc counter	FLuc counter	ELG1 genotox	NPC1 prom act
CCn1cc(S(=O)(=O)N2CCc3ccccc3C2)cn1	6%	.	.	-2%	-1%	0%
O=C(O)COc1ccc2occ(C(=O)c3ccccc3)c2c1	-8%	9%	-5%	?	-1%	-3%
COc1ccc2c(c1)CC/C(=C\Nc1ccc3c(c1)OCO3)C2=O	2.5µM*	35µM*	-9%	1.2µM*	8%	3.5µM*
CC(Sc1ccc(S(=O)(=O)N2CCOCC2)cn1)c1ccccc1Cl (stereo unspecified)	.	.	.	.	-4%	.
COCCCNC(=O)C1CCCN(c2nn3cc(-c4ccc(C)cc4)nc3s2)C1 (stereo unspecified)	.	.	.	8.5µM*	.	.
Sc1oc(-c2ccccc2)cc1C=Nc1ccccc1	6%	-21%	-3%	2.1µM*	12µM*	0%
Nc1ncnc2c1ncn2[C@@H]1O[C@H](CNC(=O)[C@@H]2CCC(=O)N2)[C@@H](O)[C@H]1O	.	.	.	.	8%	.
CC1CN(C(=O)c2cc([N+](=O)[O-])cc([N+](=O)[O-])c2)CC(C)O1 (stereo unspecified)	3.2µM*	.	-5%	15µM*	?	?
Cc1cc(N2CCOCC2)nc2ccc(Cl)cc12	?	.	.	6µM*	?	?
Cc1nnc(SCc2cccc3ccccc23)s1	?	.	.	24µM*	?	?
CC(=O)c1cccc(NC(=O)Cn2c(=O)c(CNc3ccc(C)cc3)cc3cc4c(cc32)OCCO4)c1	.	.	.	-7%	.	.
COc1cccc(C(=O)Nc2ccc3c(c2)n(C)c(=O)n3C)c1	12%	.	.	?	?	0%
CCCn1c(=O)c2ccccc2n2c(SCc3nc4ccccc4s3)nnc12	?	?	-5%	11µM*	?	3%
CCc1ccc(Nc2nnc(SCC(=O)Nc3ccc(C(=O)O)cc3)s2)cc1	18%	.	.	0.54µM*	6%	18%
CN(C(=O)Cn1c(=O)oc2ccccc21)C1CCCCC1	-9%	.	.	6%	2%	-2%
COc1ccc(C(=O)COc2ccc(F)cc2)c(O)c1	?	.	.	13µM*	?	3.2µM*
O=Cc1ccc(OCc2nnc(-c3ccccc3Br)o2)cc1	-1%	.	.	?	15%	-2%
COc1ccc(C(=O)c2coc3ccc(O)cc23)cc1	5%	?	-4%	1.5µM*	?	?
CC(=O)c1c(C)nc(-c2ccccc2)nc1N	13%	.	-2%	?	11%	19%
O=C(NCc1ccco1)c1ccc2c(c1)C(=O)c1ccccc1-2	16%	-7%	0%	?	15µM*	4%
O=C(CCl)Nc1cn(-c2ccccc2)nc1-c1ccc(F)cc1	-3%	-25%	-1%	-15%	-4%	-13%
COc1ccc(-c2nsc(NC(=O)c3oc4ccc(Cl)cc4c3C)n2)cc1	.	4%	.	-16%	.	.
C=CCNC(=O)c1nn2cccnc2c1Cl	7%	25%	2%	-2%	3%	5%
Cc1c(NS(=O)(=O)c2cccs2)cccc1-c1nc2cccnc2s1	13%	.	.	19µM*	-4%	-2%
O=C(CCn1c(=O)oc2ccccc21)Nc1ccc2c(c1)OCCO2	?	.	.	19µM*	?	?
SMILES	Rab9 promoter act	SMN2 splice up	Luc counter	FLuc counter	ELG1 genotox	NPC1 prom act
COCCCNc1ncnc2c1nnn2C	.	.	.	0%	.	.
Cc1cc(C)cc(NC(=O)CCc2c(C)nn(-c3ccc(N4CCOCC4)nn3)c2C)c1	8%	.	.	15µM*	3%[9.26 µM]	8%
CCc1ccc(NC(=O)CSc2nnnn2C)cc1	?	.	.	24µM*	13%[9.26 µM]	?
CCOC(=O)CC(NC(=O)CCc1c(C)nc2cc(-c3ccccc3)nn2c1C)c1ccc(C)cc1 (stereo unspecified)	.	-20%	.	-20%	.	.
O=C(Oc1ccc(Cl)cc1)c1cc(-c2ccc3c(c2)OCCO3)on1	.	.	.	6µM*	.	.
S=C(c1ccc(-c2cc(Cl)ccc2Cl)o1)N1CCOCC1	-3%	-16%	-2%	?	0%	1%
O=C(Nc1ccc2[nH]ccc2c1)c1cccs1	2µM*	.	.	9.5µM*	?	1.6µM*
CC(C)c1ccc(OCC(=O)N(Cc2cccs2)C2CCS(=O)(=O)C2)cc1 (stereo unspecified)	.	-14%	.	-2%	.	.
CC(=O)c1ccc(NC(=O)COC(=O)/C=C/c2cccs2)cc1	.	.	.	.	-3%	.
Cc1ccc(C(=O)NC2(O)C(=O)c3ccccc3C2=O)cc1C	-2%	.	.	2.4µM*	-2%	-3%
CCn1cc(/C=C(\NC(=O)c2ccccc2F)C(=O)NCCCN2CCOCC2)c2ccccc21	-4%	.	.	5%	-1%	1%
c1ccc(-n2ncc3c(NCc4ccccn4)ncnc32)cc1	20%	27%	0%	?	?	20%
OC1CCN(c2c3c(nc4cc(-c5ccc(F)cc5)nn24)CCC3)CC1	3%	-7%	-1%	?	-10%	14%
Cc1ccc(NC(=O)n2ccc(-c3ccc(-n4ccnc4)cc3)n2)cc1	4µM*	13µM*	-1%	?	19%	?
COc1ccc(-c2cc(OC(=O)c3cccc(Cl)c3)c3c(C)oc(C)c3c(=O)c2)cc1	.	-12%	.	?	.	.
COc1ccc(CCNCc2ccc3c(c2)n(C)c(=O)n3C)cc1OC	.	.	.	-6%	.	.
Cc1cccc(COc2ccc(/C=C3/C(=O)N(C)C(=S)N3C)cc2)c1	-2%	.	.	2%	-6%	-5%
CC(Oc1ccccc1)C(=O)Nc1c(C(=O)Nc2cccc(F)c2)oc2ccccc12 (stereo unspecified)	.	5%	.	-1%	.	.
c1ccc(-c2cc(-c3nnc4n3N=C(c3ccc5ccccc5c3)CS4)[nH]n2)cc1	0%	11µM*	-1%	?	?	2%
O=C1CC(c2cc([N+](=O)[O-])ccc2Cl)c2c(ccc3ccccc23)N1 (stereo unspecified)	-1%	-13%	3%	1%	1%	0%
Cc1ccc(O)c(C(=O)CC(=O)c2cccc(F)c2)c1	?	35µM*	1%	-7%[2.3 µM]	7%	?
CC1(C)CC(NC(=O)c2ccc(Br)o2)CC(C)(C)N1	-4%	.	.	0%	-2%	3%
Cc1c(CC(=O)O)c(=O)oc2cc(OCc3ccc(Br)cc3)ccc12	15%	.	.	11µM*	13%	3%
Cc1cn2c(N)c(C=C3C=C(Cl)C(=O)C(Cl)=C3)c(=O)nc2s1	-4%	-12%	1%	17µM*	0%	-2%
COc1cc(CNc2ccc(N3CCCCC3)cc2)ccc1OCC(=O)NC(C)(C)C	0%	.	.	5.4µM*	1%	-12%
